Consider 40 molecules from ChEMBL document CHEMBL3988442, “University of Dundee, Small-Polar-MMV Screening Library” (2021).

Molecules are shown by their SMILES.

The experiment has as its target AMP-activated protein kinase, AMPK (Homo sapiens) (UniProt P54646+O43741+P54619+Q9UGJ0+Q9Y478+Q13131+Q9UGI9). Kind of experiment: AMP-dependent Kinase enzyme assay. An in vitro enzyme assay that detects ADP turnover that is directly proportional to AMPK activity. This uses naive AMPK that is activated during the assay with MK-8722. The experiment is classed as functional. Also on record: scale not given: direction of the effect not stated beside the values. The following applies: 30 µM.
For the molecule `CC(C)n1cc(CN(C)C[C@@H]2CCCN3CCCC[C@H]23)cn1`, the Percent Effect is 3.96%.
Turning to `CN(C)CCNC(=O)CCC1CCN(C(=O)c2ccc(Cl)cc2O)CC1`, the Percent Effect was found to be 9.06%.
In the case of `Cc1noc(C2CCN(Cn3cc(Cl)cn3)CC2)n1` it was 2.75%; in that of `Cc1ncsc1CCN(C)C(=O)CCc1nc2cccnc2n1C`, -7.17%.
As to `Cc1cc(N(C)C)nc(N2CCn3c(nnc3C(C)C)C2)n1`, the Percent Effect was found to be 8.26%.
As for `C[C@@H]1CN(c2ccc(Cl)cn2)CC[C@@]1(O)C1CCOCC1`, the Percent Effect came to 5.56%.
Then `COCCC1(C(=O)O)CCCN(C(=O)c2cnc3c(c2)CCCC3)C1` (stereo not given), with 2.02%; and `CCn1cnnc1CNC(=O)N1CCOC(c2ccc(Cl)cc2)C1` (stereo not given), with -4.37%; and `CC(NCc1cccc(COC2CCCC2)c1)c1cnn(C)c1` (stereo not given), with 3.6%.
Take `CCc1oc(C(=O)N[C@@H]2c3ccccc3C[C@@H]2O)cc1CN1CCCC1`: the Percent Effect worked out at 4.06%.
As to `Cc1cccc(C(C)C)c1NC(=O)NCCN(C(C)C)C(C)C`, the Percent Effect worked out at 15.2%.
On to `CCNC(=O)[C@@H]1C[C@H](N)CN1C(=O)c1c[nH]c2ccccc12`, for which the Percent Effect is 6.06%.
Then `O=C(c1cccnc1O)N1CCC2(CCCO2)CC1`, with 0.948%; and `Cc1nc(O)cc(CN2C[C@H](NC(=O)C3CCCC3)[C@@H](C3CC3)C2)n1`, with -1.66%; and `COc1cc(COCC2CCN(Cc3cccnc3)CC2)cc(OC)c1`, with 1.38%.
Regarding `CC(C)(C)c1noc(CCCC(=O)N2CCNC(=O)C2)n1`, the Percent Effect is -8.74%.
Then `O=c1ccc(S(=O)(=O)N2CCCC2)cn1CC1CCCCO1` (stereo not given), with 6.91%; and `CC(NCC(=O)N1CCc2sccc2C1)c1ccccc1F` (stereo not given), with 10.8%.
`Cc1cccc(C)c1Nc1noc2c1CN(C(=O)c1cn(C)cn1)CC2`: the Percent Effect was determined as 17.2%.
On to `Cc1ccc(C(=O)NC2CCCN(CC(N)=O)C2)c(=O)[nH]1` (stereo not given), for which the Percent Effect was 2.52%.
In the case of `CN(Cc1cscn1)Cc1cc2c(cc1Br)OCO2` it was -7.36%.
Take `CC(NCC(=O)NCC(=O)Nc1ccc(F)cc1)c1cccs1` (stereo not given): the Percent Effect is 8.16%.
In the case of `Cc1ccc(F)c(CNc2ccn(CCC(N)=O)n2)c1` it was -4.33%.
For `O=C(NCC[S+]([O-])Cc1ccccc1)c1ccc2[nH]c(=O)[nH]c2c1` (stereo not given), the Percent Effect came out at 13.6%.
Then `CNC(=O)c1[nH]nc2c1CN(c1cc(C3CCCNC3)nc(C)n1)CC2` (stereo not given), with 18.4%; and `COc1ccccc1OCCc1nnc(NC(=O)C2CC23CCC3)s1` (stereo not given), with 8.73%.
`COc1ccc2c(c1)CCCC2CC(=O)NCC(=O)O` (stereo not given): the Percent Effect stood at 3.73%.
As for `Cc1noc(C)c1C(=O)N[C@@H]1CC[C@@H](Oc2ccccc2)[C@@H]1O`, the Percent Effect came out at 18.4%.
As to `O=C(c1cccc2ccnn12)N1CCC[C@H]1CN1CCCC1`, the Percent Effect was -0.374%.
`O=c1cc(N2CCCC2)cnn1Cc1noc(C2CCCO2)n1` (stereo not given): the Percent Effect is -1.31%.
For the molecule `O=S(=O)(NCCCn1cncn1)c1ccc2c(c1)CCO2`, the Percent Effect was 4.51%.
In the case of `CN1CCN(C2CCN(C(=O)CCC3CCCC3)CC2)CC1`, the Percent Effect came out at 7.72%.
With `CC(=O)N1CCN(C(=O)NC(C)Cn2ccnc2)CC1` (stereo not given), the Percent Effect is -4.12%.
`COCC(=O)NCCc1nc2cc(-c3ccc(OC)cc3)ncn2n1`: the Percent Effect amounted to 8.07%.
Take `CCc1nc(C)c(C(=O)N2C[C@@H](C(=O)O)[C@H](C3CC3)C2)s1`: the Percent Effect came out at 2.29%.
Then `CS(=O)(=O)N1CCC(CNc2cc(Cl)ccc2C#N)CC1`, with 7.86%; and `N#CC1COCCN1C(=O)c1cccc2cc[nH]c12` (stereo not given), with 5.13%; and `C[C@@H]1CN(S(=O)(=O)N2CCCCCC2)C[C@@]1(O)C1CCC1`, with -7.79%.
For `Cn1ccnc1CN1CCCC1CCc1ccccc1` (stereo not given), the Percent Effect is -8.09%.
In the case of `COc1ccc(OC)c(S(=O)(=O)NC(=O)C(C)OC)c1` (stereo not given), the Percent Effect was -3.05%.
